Screening results: PubChem, National Center for Advancing Translational Sciences (NCATS)
HPGD block: blocks human HPGD enzyme activity; P15428; purified HPGD, NADH fluorescence kinetic, PGE2 substrate; Potency, µM, for inactives: at the highest dose activity change, negative = inhibition, most hits filed as inhibitors; hit rate 4.3% among 150,000; also: potency is read from the fitted curve at half-maximal effect
Target sequence (P15428 whole entry, looked up): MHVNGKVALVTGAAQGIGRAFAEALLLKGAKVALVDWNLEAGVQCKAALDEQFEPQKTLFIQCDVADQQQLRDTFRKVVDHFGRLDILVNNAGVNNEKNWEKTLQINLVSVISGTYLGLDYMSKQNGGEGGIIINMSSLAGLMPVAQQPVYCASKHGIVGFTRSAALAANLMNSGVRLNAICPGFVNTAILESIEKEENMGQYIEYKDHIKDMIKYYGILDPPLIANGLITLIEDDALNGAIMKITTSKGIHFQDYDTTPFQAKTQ
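NADH formation kinetics: reaction with 30 uM PGE2 and 1 mM NAD+ (final), 20 nM enzyme, Tris-HCl pH 8 with Tween 20, after 15 min compound preincubation at room temperature. Fluorescence change, last versus first of five reads.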
ALDH1A1 inh: ALDH1A1 (human) enzyme inhibition. Potency, µM (series often up to 75.3 µM), without a hit: at the highest dose activity, negative = inhibition, usual class: inhibitors. Purified ALDH1A1, NADH fluorescence, propionaldehyde substrate. hit rate 7.3% among 220,000;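 also: potency is read from the fitted curve at half-maximal effect; plate controls were no enzyme wells and a reference inhibitor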
IMPase cell inh: membrane-permeable compound that blocks inositol monophosphatase | CHO-M1 cells, IP1 accumulation, HTRF TR-FRET ratio | 120,000 tested, under 10 active | inhibition (IP1 accumulation), % at 46.1 µM | P97697; active = well fitted curve in the direction sought with a large enough effect in the signal ratio, not every such curve was filed as active; inconclusive = small, poorly fitted or top-dose-only effect, or a change in a side signal; inactive = no such curve, though single readings can be large or run the other way; the % refers to the signal ratio;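 also: cells stimulated with carbachol in lithium chloride buffer; plate controls were DMSO basal wells for no effect and reference inhibitor wells for full effect; higher means more IMPase inhibition seen as more IP1 and lower FRET ratio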
Target sequence (P97697 whole entry, looked up): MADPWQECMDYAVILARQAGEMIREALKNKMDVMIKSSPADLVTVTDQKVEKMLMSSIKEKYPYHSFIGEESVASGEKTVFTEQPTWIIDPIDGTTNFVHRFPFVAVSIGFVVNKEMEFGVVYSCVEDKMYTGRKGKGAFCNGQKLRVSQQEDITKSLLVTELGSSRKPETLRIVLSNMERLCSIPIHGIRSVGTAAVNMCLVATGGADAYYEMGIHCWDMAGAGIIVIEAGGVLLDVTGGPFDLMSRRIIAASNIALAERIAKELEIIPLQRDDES
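CHO-M1, 2000 cells/well, cultured 16–30 h; cpd up to 46 uM; carbachol (50 uM solution, stimulation buffer w/ 50 mM LiCl, pH 7.4), 30 min 37C; IP-One TR-FRET, 10 min RT; Ex 320/Em 665, 620; Hill-fit AC50.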
The depositor's hits bear a star; ? = inconclusive; . = no result given; ! = a repeat was not active; [ ] = another dose, or the depositor's remark. Rows were chosen to be rich in hits. Some 9% of all compounds tested hit in one or more screens of this group. Unless noted, calls follow the shape of the dose curve; as a rule, active = well fitted inhibition curve with a large enough effect (not every such curve was filed as active); inconclusive = small, poorly fitted or top-dose-only effect, or another doubt; inactive = no such curve, though single readings can be large or run the other way. Unless noted, % is scaled to controls: 0 for no effect and ±100 for the full control effect.

SMILES	HPGD block	ALDH1A1 inh	IMPase cell inh
O=c1c2ccccc2nc(-c2ccoc2)n1-c1ccccc1Cl	-19.5%	15.8µM*	3.3
CC(C)CN1CC2(CCN(C(=O)c3ccncc3)CC2)C1	-1.0%	6.4%	.
O=C1/C(=C\c2cc3c(cc2Br)OCO3)N2CCC1CC2	?	3.16µM*	.
O=C1NC(=O)N(c2ccccc2)C(=O)/C1=C\c1ccc2c3c(cccc13)CC2	?	?	-3.5
O=C1C2CCCN2C(c2ccncc2)N1c1ccc(Cl)c(Cl)c1 (stereo not given)	.	20µM*	-0.8
O=NN(c1ccccc1)c1ccccc1	-5.8%	?	.
CNc1ccc2oc(C[C@H]3O[C@]4(CC[C@H]3C)O[C@H]([C@H](C)C(=O)c3ccc[nH]3)[C@H](C)C[C@H]4C)nc2c1C(=O)O	?	?	8.6
Cc1ccccc1N1C(=O)NC(=O)/C(=C\c2ccc3c(c2)CCCN3Cc2ccccc2)C1=O	1.78µM*	?	.
C/C(=N\NC(=S)Nc1ccccc1)c1c(O)n(C)c(=O)n(C)c1=O	?	0.794µM*	.
O=c1c2ccccc2nc(/C=C/c2ccccc2O)n1-c1ccc(Br)cc1	.	.	16.0
S=c1[nH]c2ccccc2[nH]1	-4.9%	?	.
O=CC1=C(N2CCOCC2)/C(=C\c2ccccc2)CC1	.	3.55µM*	.
CCN(CC)c1ccc(/C=C2\C(=O)NC(=O)N(CC3CCCO3)C2=O)cc1 (stereo not given)	25.1µM*	0.251µM*	.
C(#CCN1CCOCC1)COC/C=C/c1ccccc1	-10.1%	5.9%	3.6
CSCC[C@@H](N)P(C)(=O)O	-1.7%	4.9%[13.5 µM]	.
C=C(Cl)Cl	-4.5%	-5.5%	.
O=C(O)c1cc[c]([Hg][Cl])cc1	0.282µM*	5.46µM*	1.5
Cc1ccc(S(=O)(=O)Nc2cc(C(=O)N3CCC4(CC3)OCCO4)ccc2N2CCCCC2)cc1	-25.3%	3.98µM*	8.3
COc1cccc(-n2c(CN3CCN(C)CC3)nc3ccc([N+](=O)[O-])cc3c2=O)c1	28.2µM*	8.0%	.
C=CC(=O)OC	1.1%	13.4%	.
C=C1C(O)C2OC3(CCC(/C=C/C(C)C4CC(C)=CC5(OC(CC(C)(O)C(=O)O)CCC5O)O4)O3)CCC2OC1C(O)CC(C)C1OC2(CCCCO2)CCC1C (stereo not given)	-1.6%	3.4%[2.48 µM]	.
Cc1ccc(N2C(=O)NC(=O)/C(=C/c3cnc(-c4ccccc4)nc3)C2=O)cc1C	20µM*	?	.
COC(=O)[C@H]1[C@@H](c2ccccc2)[C@@]2(c3ccccc3)Oc3ccccc3[C@@]1(O)[C@@H]2O	.	1.9%[13.5 µM]	.
CC[n+]1c(/C=C/N(C)c2ccccc2)sc2ccc(Cl)cc21	-23.3%	15.8µM*	19.8
Cc1ccc(-c2nc3ccccc3c(=O)n2-c2ccncc2)cc1	-8.6%	?	-4.4
SMILES	HPGD block	ALDH1A1 inh	IMPase cell inh
CCOC(=O)C1CCN(/C=C2/C(=O)NC(=S)N(c3ccccc3F)C2=O)CC1	.	5.0%	.
Nc1nonc1C(=O)N/N=C/c1ccc([N+](=O)[O-])o1	.	12.6µM*	.
C(=C/c1ccccc1)/CN1CCN(CCOC(c2ccccc2)c2ccccc2)CC1	-9.5%	-11.2%	18.1
CC1CC2CC(=O)C3CCCN4CCCC2[C@]34C1 (stereo not given in full)	-0.7%	8.4%	.
COC(=O)c1ccc(N2CCN(C)CC2)c([N+](=O)[O-])c1	.	-4.6%	.
Cc1ccc(OP(=O)(Oc2ccc(C)cc2)N2C=Cc3ccccc3[C@H]2C#N)cc1	-6.0%	-10.8%[13.5 µM]	.
CO[C@@H](C)[C@](O)(C(=O)OCC1=CCN2CC[C@@H](O)[C@H]12)C(C)C	5.0%	10.9%[20.9 µM]	10.9[20.6 µM]
Nc1nc(N)c(N=Nc2ccc([As](=O)(O)O)cc2)c(=O)[nH]1	-0.5%	1.6%[13.5 µM]	.
CCOC(=O)C1=C(NC(=S)NC(=O)c2ccccc2)c2ccccc2CC12CCCC2	-11.7%	22.4µM*	.
CN(C)C(=O)Oc1cc(OC(=O)N(C)C)cc([C@@H](O)CNC(C)(C)C)c1	2.2%	3.0%[20.9 µM]	-0.1[20.6 µM]
CN(C)c1ccc(N(C)C)cc1	-26.6%	?	.
O=C(O)c1cccc(Cl)c1	-6.9%	10.9%	.
CN(C)C1C(=O)C(C(N)=O)=C(O)[C@@]2(O)C(=O)C3=C(O)c4c(O)cccc4[C@](C)(O)C3C(O)C12 (stereo not given in full)	?	-7.4%	.
CC(=NCC1CCCO1)c1c(O)n(-c2ccc(C)cc2)c(=O)[nH]c1=O (stereo not given)	-0.5%	2.4%	5.7
C#CCOS(=O)OC1CCCCC1Oc1ccc(C(C)(C)C)cc1 (stereo not given)	-18.5%	?	.
CO[C@@H]([CH2][Hg])CN1C(=O)c2ccccc2S1(=O)=O.Cn1c(=O)c2nc[nH]c2n(C)c1=O	1.41µM*	3.16µM*	.
CN1CCN(C(=S)c2ccc([N+](=O)[O-])cc2)CC1	28.2µM*	?	-10.2
Oc1ccc(Cl)cc1Cc1cc(Cl)ccc1O	14.1µM*!	11.9%	.
O=c1[nH]c(=S)[nH]c(O)c1N=Nc1ccc(SC(F)F)cc1	.	20µM*	.
O=c1[nH]c(=S)n(Cc2ccc(F)cc2)c(O)c1/C=N/N1CCCCC1	-18.1%	?	.
COc1cc2c(cc1O)[C@H]1Cc3ccc(OC)c(O)c3CN1CC2	-1.9%	2.0%[20.9 µM]	4.5[20.6 µM]
C[C@@]12CC(c3ccoc3)OC(=O)C1CC[C@@]1(C)C2C2C=C[C@@]1(O)C(=O)O2 (stereo not given in full)	-1.0%	-7.5%	.
Cc1ccc(-c2n[nH]c(=S)n2-c2ccccc2)cc1	?	?	-11.6
CC(C)c1ccc(N2C(=O)NC(=O)/C(=C\C=C\c3ccco3)C2=O)cc1	.	21.5%	.
CN1Cc2c(ccc3c2OCO3)C2C(O)Cc3cc4c(cc3C21)OCO4 (stereo not given)	0.7%	4.3%	11.7
SMILES	HPGD block	ALDH1A1 inh	IMPase cell inh
CN(C)CS/C(N)=N/[C@H](O)C(Cl)(Cl)Cl	-10.5%	3.16µM*	.
O=C(NCNC(=O)N[C@H]1C(=O)NC(=O)N1CO)N[C@H]1C(=O)NC(=O)N1CO	-4.6%	6.9%[20.9 µM]	-3.3[20.6 µM]
O=C(Nc1ccccc1)c1cc([N+](=O)[O-])ccc1N1CCNCC1	.	4.2%	.
CC(C)(COCC1CO1)COCC1CO1 (stereo not given)	-10.0%	1.2%	.
c1cc2c(cc1[C@H]1OC[C@@H]3[C@H]1CO[C@H]3c1ccc3c(c1)OCO3)OCO2	-20.9%	-1.4%	-2.3
O=C(/C=C/c1ccc(Cl)cc1)N[C@@]12CCC(=O)[C@@H]3Oc4c(O)ccc5c4[C@@]31CCN(CC1CC1)C2C5	.	7.4%	.
COc1cc2c(cc1OC)[C@@H]1C(=O)c3ccc4oc(C(C)C)cc4c3OC1CO2 (stereo not given in full)	?	-0.1%	.
Cc1cc(Cc2cc(C)c(N)cc2N)c(N)cc1N	-18.6%	?	.
C[N+](C)(C)CC#CCOC(=O)Nc1cccc(Cl)c1	-12.1%	7.94µM*	2.8
O=C(c1ccc(CNS(=O)(=O)c2ccc(Br)cc2)cc1)N1CCC2(CC1)OCCO2	-17.4%	2.0%	.
CC/C(=N\Nc1ccccc1)c1c(O)n(C)c(=O)n(C)c1=O	-9.1%	?	3.4
